Our source for the growth values is PubChem BioAssay (NCI).

Common to all, as to experiment: NCI-60 one-dose screen, 48 h (100 = growth as untreated, 0 = no growth, -100 = all killed)
One experiment deals with HCT-15 colon. Conditions: 10 µM unless noted.
For the next experiment, the system named is HT29 colon. The settings on record: 10 µM unless noted.
The next experiment deals with SNB-75 CNS. Conditions: 10 µM unless noted.
For a further experiment, the system named is SNB-19 CNS. The settings on record: 10 µM unless noted.
For the next experiment, the system named is U251 CNS. Conditions: 10 µM unless noted.
Another experiment relates to SK-MEL-5 melanoma. The settings on record: 10 µM unless noted.
For a further experiment, the system named is UACC-62 melanoma. The settings on record: 10 µM unless noted.
The next experiment relates to LOX IMVI melanoma. Conditions: 10 µM unless noted.
For another experiment, the system named is SK-MEL-28 melanoma. The settings on record: 10 µM unless noted.
The subject of the next experiment is SK-MEL-2 melanoma. Conditions: 10 µM unless noted.
In another experiment the test system is SN12C renal. Conditions: 10 µM unless noted.
Another experiment concerns UO-31 renal. Conditions: 10 µM unless noted.
For a further experiment, the system named is TK-10 renal. The settings on record: 10 µM unless noted.
The subject of a further experiment is ACHN renal. The settings on record: 10 µM unless noted.
The next experiment concerns A498 renal. Conditions: 10 µM unless noted.
For another experiment, the system named is CCRF-CEM leukemia. The settings on record: 10 µM.
For another experiment, the system named is EKVX NSCLC. The settings on record: 10 µM.
The test system of the next experiment is CAKI-1 renal. The settings on record: 10 µM unless noted.
In a further experiment the test system is MOLT-4 leukemia. The settings on record: 10 µM unless noted.

The panel holds about 83,000 compounds, 20% with a hit somewhere; the sample as a whole holds those more often.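 The endpoint reported here, percent growth, reads 100 for growth as untreated, 0 for no net growth and -100 for all cells dead.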 Unmarked numbers belong to inactive results. Activity calls are given as the source filed them. Rule for the calls: active = growth percent below 10; inactive = the rest.

`CC(=O)Nc1ccc(S(=O)(=O)Cl)cc1`: the growth in the experiment with HCT-15 colon is 110%; in the experiment on HT29 colon it was 106%; in the experiment with SNB-75 CNS, 94%; in the experiment with SNB-19 CNS, 110%; in the experiment on U251 CNS, 95.6%; in the experiment with SK-MEL-5 melanoma, 98.3%. For the same compound, the growth was 97.9% with UACC-62 melanoma; 94.8% in the experiment with LOX IMVI melanoma; 117% in the experiment with SK-MEL-28 melanoma; 111% in the experiment on SK-MEL-2 melanoma; 94.5% in the experiment on SN12C renal; 97.2% with UO-31 renal. Moreover, the growth is 100% in the experiment on TK-10 renal, 113% in the experiment with ACHN renal, 101% in the experiment on A498 renal and 90.9% in the experiment with CCRF-CEM leukemia.

For `Nc1cc2c(cc1Br)[nH]c(=O)c1ccccc12`, the growth with HCT-15 colon was 58.3%; in the experiment with HT29 colon it was 22.4%; with SNB-75 CNS, 94.3%; in the experiment on SNB-19 CNS it was 58.6%; in the experiment with U251 CNS it was 40.3%; in the experiment on SK-MEL-5 melanoma it was 0.102% (active). For the same compound, the growth in the experiment on UACC-62 melanoma was 73.4%; in the experiment on LOX IMVI melanoma, 25.1%; in the experiment with SK-MEL-28 melanoma, 78.4%; in the experiment on SK-MEL-2 melanoma, 40.2%; in the experiment on EKVX NSCLC, 49.5%; in the experiment with SN12C renal, 39.8%. Moreover, the growth in the experiment with UO-31 renal was 48.1%; with TK-10 renal it was 44%; with ACHN renal, 22.5%; with CAKI-1 renal it was 52.9%; with A498 renal it was 56%; in the experiment on CCRF-CEM leukemia, 47.1%. In addition, in the experiment with MOLT-4 leukemia, the growth was 20.9%.

Take `O=[N+]([O-])c1ccc(-c2ncc(-c3ccc(O)cc3O)[nH]2)cc1`: the growth with HCT-15 colon is 100%; with HT29 colon, 123%; in the experiment on SNB-75 CNS it was 103%; with SNB-19 CNS it was 93.3%; in the experiment with U251 CNS, 103%; with SK-MEL-5 melanoma it was 109%. In addition, the growth in the experiment with UACC-62 melanoma is 95.3%; in the experiment with LOX IMVI melanoma, 103%; in the experiment on SK-MEL-28 melanoma, 108%; in the experiment on EKVX NSCLC, 92.4%; in the experiment with SN12C renal, 101%; with UO-31 renal, 102%. Further, the growth in the experiment with TK-10 renal was 124%; in the experiment with ACHN renal, 106%; with A498 renal, 101%; in the experiment with CCRF-CEM leukemia, -19.1% (active); in the experiment on MOLT-4 leukemia it was 99.1%.

Regarding `CC(=O)Nc1nc(C)c(C(=O)N/N=C/N2CCCCC2)s1`, the growth is 111% in the experiment with HCT-15 colon; 109% in the experiment on HT29 colon; 81.6% in the experiment with SNB-75 CNS; 103% in the experiment on SNB-19 CNS; 105% in the experiment on U251 CNS; 113% with SK-MEL-5 melanoma. The growth in the experiment with UACC-62 melanoma was 107%; in the experiment on LOX IMVI melanoma, 103%; in the experiment on SK-MEL-28 melanoma, 114%; in the experiment on SK-MEL-2 melanoma, 15.3%; in the experiment on EKVX NSCLC, 112%; with SN12C renal it was 106%. In addition, the growth with UO-31 renal is 98.7%; with TK-10 renal, 144%; in the experiment on ACHN renal it was 116%; in the experiment on CAKI-1 renal it was 132%; in the experiment with A498 renal it was 119%; with CCRF-CEM leukemia, 94.6%. In addition, in the experiment with MOLT-4 leukemia, the growth was 130%.

Turning to `CCCC(CCC)Oc1ccc(CCCC2=C(O)c3ccccc3C(=O)C2=O)cc1`, the growth is 21.7% in the experiment on HCT-15 colon; 25.8% in the experiment with HT29 colon; 46.1% with SNB-75 CNS; 28.2% in the experiment on SNB-19 CNS; 27.1% in the experiment on U251 CNS; 13.1% with SK-MEL-5 melanoma. Moreover, the growth is 30.4% in the experiment on UACC-62 melanoma; 5.38% (active) with LOX IMVI melanoma; 59.2% in the experiment on SK-MEL-28 melanoma; 27.7% in the experiment with SK-MEL-2 melanoma; 26.3% in the experiment with EKVX NSCLC; 47.3% in the experiment with UO-31 renal. In addition, the growth is 36.2% in the experiment on TK-10 renal; 29.9% in the experiment with ACHN renal; 64.4% with CAKI-1 renal; 31% in the experiment with A498 renal; 36.1% with CCRF-CEM leukemia; 38.1% in the experiment on MOLT-4 leukemia.

On to `CCC1(CC)C(OC)NC(Br)=C(C#N)C1(C#N)C(N)=O` (centres undefined), for which the growth with HCT-15 colon was 114%; with HT29 colon, 105%; in the experiment with SNB-75 CNS, 99.3%; in the experiment with SNB-19 CNS it was 110%; in the experiment with U251 CNS, 104%; with SK-MEL-5 melanoma, 109%. The growth was 99.5% in the experiment with UACC-62 melanoma; 101% in the experiment on LOX IMVI melanoma; 114% in the experiment on SK-MEL-28 melanoma; 102% with SK-MEL-2 melanoma; 103% in the experiment with EKVX NSCLC; 106% with SN12C renal. Further, the growth in the experiment on UO-31 renal was 85.2%; with TK-10 renal it was 118%; in the experiment with ACHN renal it was 108%; in the experiment on CAKI-1 renal, 117%; in the experiment on A498 renal, 114%; with CCRF-CEM leukemia it was 100%. In the experiment on MOLT-4 leukemia, the growth is 88.4%.

As for `COC(=O)c1ccc2[nH]c(O)c(C(=Nc3ccc(N(C)C(=O)CN4CCN(C)CC4)cc3)c3cccc(OC)c3)c2c1`, the growth with HCT-15 colon is 7.72% (active); with HT29 colon, -2.16% (active); with SNB-75 CNS it was -2.49% (active); in the experiment with SNB-19 CNS, 12.7%; in the experiment on U251 CNS, 11.7%; in the experiment on SK-MEL-5 melanoma, 6.71% (active). Moreover, the growth with UACC-62 melanoma was 36.6%; with LOX IMVI melanoma, 8.47% (active); in the experiment on SK-MEL-28 melanoma it was 19.5%; in the experiment on SK-MEL-2 melanoma it was -0.0955% (active); in the experiment on EKVX NSCLC, 38.7%; with SN12C renal it was 9.77% (active). Besides, the growth in the experiment with UO-31 renal was 20.2%; in the experiment on TK-10 renal, 0.964% (active); with ACHN renal, 6.22% (active); in the experiment with CAKI-1 renal, 2.55% (active); in the experiment with A498 renal, -14.9% (active); with CCRF-CEM leukemia, 7.19% (active). For the same compound, the growth in the experiment with MOLT-4 leukemia is -7.42% (active).

Turning to `COc1ccc(OC)c(Cn2cc3c(c2-c2ccccc2)CCc2cnoc2-3)c1`, the growth was 45.5% in the experiment with HCT-15 colon; 30.4% with HT29 colon; 55.9% with SNB-75 CNS; 65.5% with SNB-19 CNS; 53.4% in the experiment with U251 CNS; 40.2% in the experiment with SK-MEL-5 melanoma. For the same compound, the growth in the experiment with UACC-62 melanoma is 48.1%; with LOX IMVI melanoma it was 61.6%; in the experiment with SK-MEL-28 melanoma, 65.9%; in the experiment on SK-MEL-2 melanoma, 74.2%; in the experiment on EKVX NSCLC it was 58.5%; with SN12C renal, 73%. Further, the growth is 59% with UO-31 renal; 86.1% in the experiment with TK-10 renal; 65.3% in the experiment with ACHN renal; 28.9% in the experiment on CAKI-1 renal; 53.8% with A498 renal; 48.7% in the experiment on CCRF-CEM leukemia. Besides, the growth in the experiment with MOLT-4 leukemia is 47%.

On to `CCC(C)(C)c1ccc(OCCCCCCN2CCN(c3ccc(C)c(Cl)c3)CC2)cc1`, for which the growth with HCT-15 colon was 64.8%; with HT29 colon it was 82.8%; with SNB-75 CNS, 92.2%; in the experiment with SNB-19 CNS, 103%; in the experiment on U251 CNS it was 104%; with SK-MEL-5 melanoma, 78.1%. The growth in the experiment with UACC-62 melanoma is 79.2%; in the experiment on LOX IMVI melanoma it was 81.8%; in the experiment on SK-MEL-28 melanoma it was 96.5%; in the experiment with SK-MEL-2 melanoma, 104%; with EKVX NSCLC, 83%; in the experiment on SN12C renal, 92.3%. Further, the growth in the experiment on UO-31 renal is 64.5%; in the experiment with TK-10 renal, 110%; in the experiment on ACHN renal, 91.3%; in the experiment on CAKI-1 renal, 77.7%; in the experiment on CCRF-CEM leukemia it was -43.1% (active); in the experiment on MOLT-4 leukemia, 98.3%.
